In ChEMBL document CHEMBL2218924, “A broad activity screen in support of a chemogenomic map for kinase signalling research and drug discovery” (Biochem J, 2013):

Assays:
[1] = target: Rho-associated protein kinase 2 (Homo sapiens) (UniProt O75116); conditions: at 1 µM
[2] = target: Rho-associated protein kinase 2 (Homo sapiens) (UniProt O75116); conditions: at 10 µM
[3] = target: Proto-oncogene tyrosine-protein kinase receptor Ret (Homo sapiens) (UniProt P07949); conditions: at 1 µM
[4] = target: Proto-oncogene tyrosine-protein kinase receptor Ret (Homo sapiens) (UniProt P07949); conditions: at 10 µM
[5] = target: Macrophage-stimulating protein receptor (Homo sapiens) (UniProt Q04912); conditions: at 1 µM
Sequence of Macrophage-stimulating protein receptor (Homo sapiens) (Q04912 25-304 limits assumed): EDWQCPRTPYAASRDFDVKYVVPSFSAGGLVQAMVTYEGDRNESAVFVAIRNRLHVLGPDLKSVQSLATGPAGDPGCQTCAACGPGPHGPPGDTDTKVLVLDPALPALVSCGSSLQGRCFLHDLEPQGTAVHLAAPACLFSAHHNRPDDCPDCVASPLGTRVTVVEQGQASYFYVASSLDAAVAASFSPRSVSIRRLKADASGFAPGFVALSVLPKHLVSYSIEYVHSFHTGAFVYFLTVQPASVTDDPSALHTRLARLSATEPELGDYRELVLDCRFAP
Sequence of Macrophage-stimulating protein receptor (Homo sapiens) (Q04912 310-1400 limits assumed): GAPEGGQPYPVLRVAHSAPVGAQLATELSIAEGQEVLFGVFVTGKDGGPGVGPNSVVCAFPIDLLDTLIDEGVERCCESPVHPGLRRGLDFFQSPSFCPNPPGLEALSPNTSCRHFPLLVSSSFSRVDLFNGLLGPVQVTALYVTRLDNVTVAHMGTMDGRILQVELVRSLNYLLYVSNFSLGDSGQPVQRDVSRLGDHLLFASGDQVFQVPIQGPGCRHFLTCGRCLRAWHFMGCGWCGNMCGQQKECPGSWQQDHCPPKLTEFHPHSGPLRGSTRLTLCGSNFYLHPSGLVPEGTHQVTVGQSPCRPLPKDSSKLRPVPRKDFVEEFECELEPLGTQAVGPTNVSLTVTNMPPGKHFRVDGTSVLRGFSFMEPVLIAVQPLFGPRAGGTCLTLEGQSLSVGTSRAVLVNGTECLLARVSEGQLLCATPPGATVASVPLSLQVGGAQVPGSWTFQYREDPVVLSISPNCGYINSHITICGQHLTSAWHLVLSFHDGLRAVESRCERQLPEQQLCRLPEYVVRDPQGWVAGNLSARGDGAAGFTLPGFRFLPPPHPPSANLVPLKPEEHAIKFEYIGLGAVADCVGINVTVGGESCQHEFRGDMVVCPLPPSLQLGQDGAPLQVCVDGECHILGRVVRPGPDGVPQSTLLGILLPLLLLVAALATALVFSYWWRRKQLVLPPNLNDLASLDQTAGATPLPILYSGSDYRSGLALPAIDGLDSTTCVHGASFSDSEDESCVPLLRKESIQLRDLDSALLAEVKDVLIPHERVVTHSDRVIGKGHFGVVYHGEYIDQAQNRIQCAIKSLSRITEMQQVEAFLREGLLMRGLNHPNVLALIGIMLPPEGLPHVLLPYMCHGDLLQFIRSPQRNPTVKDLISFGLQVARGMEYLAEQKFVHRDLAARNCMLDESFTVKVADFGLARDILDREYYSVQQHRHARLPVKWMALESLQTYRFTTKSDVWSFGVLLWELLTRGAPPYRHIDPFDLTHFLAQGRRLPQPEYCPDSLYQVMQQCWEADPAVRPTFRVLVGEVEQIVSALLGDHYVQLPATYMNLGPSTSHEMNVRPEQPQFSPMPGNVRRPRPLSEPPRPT

[6] = target: Macrophage-stimulating protein receptor (Homo sapiens) (UniProt Q04912); conditions: at 10 µM
[7] = target: Proto-oncogene tyrosine-protein kinase ROS (Homo sapiens) (UniProt P08922); conditions: at 1 µM
Sequence of Proto-oncogene tyrosine-protein kinase ROS (Homo sapiens) (P08922 whole entry): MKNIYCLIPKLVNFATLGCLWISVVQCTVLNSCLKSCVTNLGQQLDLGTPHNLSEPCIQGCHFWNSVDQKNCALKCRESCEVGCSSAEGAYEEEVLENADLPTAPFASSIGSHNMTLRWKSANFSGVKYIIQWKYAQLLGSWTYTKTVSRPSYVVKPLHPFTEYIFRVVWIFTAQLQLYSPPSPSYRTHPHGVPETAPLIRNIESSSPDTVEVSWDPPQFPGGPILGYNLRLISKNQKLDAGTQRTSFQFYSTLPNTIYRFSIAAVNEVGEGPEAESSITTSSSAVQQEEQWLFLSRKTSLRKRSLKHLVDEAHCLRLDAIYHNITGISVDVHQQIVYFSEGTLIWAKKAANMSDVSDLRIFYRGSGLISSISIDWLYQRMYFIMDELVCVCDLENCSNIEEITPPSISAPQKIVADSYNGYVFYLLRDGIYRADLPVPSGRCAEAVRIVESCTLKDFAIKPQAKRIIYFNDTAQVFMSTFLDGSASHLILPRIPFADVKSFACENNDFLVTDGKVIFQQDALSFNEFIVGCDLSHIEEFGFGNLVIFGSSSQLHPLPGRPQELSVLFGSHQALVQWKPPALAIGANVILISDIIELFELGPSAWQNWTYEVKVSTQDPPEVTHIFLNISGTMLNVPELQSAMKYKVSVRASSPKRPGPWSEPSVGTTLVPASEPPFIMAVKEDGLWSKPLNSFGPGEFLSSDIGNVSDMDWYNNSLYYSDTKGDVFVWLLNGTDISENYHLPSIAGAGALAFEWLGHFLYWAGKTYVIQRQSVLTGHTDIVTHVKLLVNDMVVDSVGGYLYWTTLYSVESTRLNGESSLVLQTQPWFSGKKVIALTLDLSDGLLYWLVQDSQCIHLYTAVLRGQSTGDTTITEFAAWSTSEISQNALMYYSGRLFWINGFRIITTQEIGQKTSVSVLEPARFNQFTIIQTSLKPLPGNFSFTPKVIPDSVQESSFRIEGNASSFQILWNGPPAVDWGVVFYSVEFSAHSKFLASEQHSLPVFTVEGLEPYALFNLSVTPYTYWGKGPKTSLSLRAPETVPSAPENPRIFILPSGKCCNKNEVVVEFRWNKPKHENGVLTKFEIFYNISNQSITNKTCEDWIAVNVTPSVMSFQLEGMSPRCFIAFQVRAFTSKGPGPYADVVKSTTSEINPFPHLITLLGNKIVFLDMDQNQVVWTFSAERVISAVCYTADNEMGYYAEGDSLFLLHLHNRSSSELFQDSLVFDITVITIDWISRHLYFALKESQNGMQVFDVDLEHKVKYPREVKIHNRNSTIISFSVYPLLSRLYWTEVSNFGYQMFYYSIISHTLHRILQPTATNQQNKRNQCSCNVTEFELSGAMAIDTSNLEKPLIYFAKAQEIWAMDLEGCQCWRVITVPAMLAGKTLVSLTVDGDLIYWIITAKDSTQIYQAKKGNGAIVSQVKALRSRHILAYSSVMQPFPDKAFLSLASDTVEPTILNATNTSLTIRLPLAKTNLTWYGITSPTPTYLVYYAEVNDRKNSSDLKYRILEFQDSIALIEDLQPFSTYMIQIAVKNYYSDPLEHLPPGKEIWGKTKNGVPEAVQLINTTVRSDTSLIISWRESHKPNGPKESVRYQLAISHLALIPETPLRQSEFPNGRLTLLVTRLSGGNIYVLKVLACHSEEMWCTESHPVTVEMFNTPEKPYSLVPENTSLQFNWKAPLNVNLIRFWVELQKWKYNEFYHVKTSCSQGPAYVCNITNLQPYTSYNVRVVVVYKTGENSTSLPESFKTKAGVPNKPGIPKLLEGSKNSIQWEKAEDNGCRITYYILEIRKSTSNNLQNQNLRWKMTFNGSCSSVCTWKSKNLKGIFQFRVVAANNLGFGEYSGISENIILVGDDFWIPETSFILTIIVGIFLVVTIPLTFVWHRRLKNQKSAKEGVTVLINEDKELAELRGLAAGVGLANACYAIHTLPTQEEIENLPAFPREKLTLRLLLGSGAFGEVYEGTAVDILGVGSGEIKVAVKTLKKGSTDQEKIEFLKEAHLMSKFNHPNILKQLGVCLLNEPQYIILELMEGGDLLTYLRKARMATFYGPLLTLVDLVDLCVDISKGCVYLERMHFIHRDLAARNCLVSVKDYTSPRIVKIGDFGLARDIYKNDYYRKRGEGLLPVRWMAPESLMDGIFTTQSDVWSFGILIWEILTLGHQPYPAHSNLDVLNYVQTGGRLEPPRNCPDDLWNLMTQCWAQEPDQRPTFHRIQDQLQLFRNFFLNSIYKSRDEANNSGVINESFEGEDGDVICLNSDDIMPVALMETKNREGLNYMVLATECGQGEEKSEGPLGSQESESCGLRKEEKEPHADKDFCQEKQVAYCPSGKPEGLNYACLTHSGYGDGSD

[8] = target: Proto-oncogene tyrosine-protein kinase ROS (Homo sapiens) (UniProt P08922); conditions: at 10 µM
[9] = target: T1, Tyrosine-protein kinase receptor TYRO3 (Homo sapiens) (UniProt Q06418); conditions: at 1 µM
T1 sequence (whole entry): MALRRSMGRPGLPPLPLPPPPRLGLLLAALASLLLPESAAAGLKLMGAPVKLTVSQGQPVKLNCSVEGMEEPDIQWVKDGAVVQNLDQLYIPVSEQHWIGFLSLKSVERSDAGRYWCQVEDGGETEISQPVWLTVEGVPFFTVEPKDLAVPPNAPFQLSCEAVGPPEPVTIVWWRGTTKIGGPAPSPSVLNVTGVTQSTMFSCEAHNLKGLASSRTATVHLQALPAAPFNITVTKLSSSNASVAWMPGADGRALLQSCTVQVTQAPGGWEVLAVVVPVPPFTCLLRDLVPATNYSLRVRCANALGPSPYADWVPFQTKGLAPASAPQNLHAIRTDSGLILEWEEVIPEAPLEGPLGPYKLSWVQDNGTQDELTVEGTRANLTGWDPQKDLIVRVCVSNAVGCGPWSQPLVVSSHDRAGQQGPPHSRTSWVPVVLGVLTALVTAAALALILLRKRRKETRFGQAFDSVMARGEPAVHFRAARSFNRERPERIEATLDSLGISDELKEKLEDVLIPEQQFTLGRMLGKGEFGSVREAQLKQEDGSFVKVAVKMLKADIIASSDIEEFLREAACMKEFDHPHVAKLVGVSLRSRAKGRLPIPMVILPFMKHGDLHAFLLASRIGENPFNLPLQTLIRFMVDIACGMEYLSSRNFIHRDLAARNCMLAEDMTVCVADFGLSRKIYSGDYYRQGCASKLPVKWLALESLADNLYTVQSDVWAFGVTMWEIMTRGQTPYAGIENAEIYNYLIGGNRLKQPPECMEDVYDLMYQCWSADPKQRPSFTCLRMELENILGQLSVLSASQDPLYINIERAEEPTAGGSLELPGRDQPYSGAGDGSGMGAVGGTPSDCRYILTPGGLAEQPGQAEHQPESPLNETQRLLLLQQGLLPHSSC

[10] = target: T1, Tyrosine-protein kinase receptor TYRO3 (Homo sapiens); conditions: at 10 µM

Sequence of Proto-oncogene tyrosine-protein kinase receptor Ret (Homo sapiens) (P07949 whole entry): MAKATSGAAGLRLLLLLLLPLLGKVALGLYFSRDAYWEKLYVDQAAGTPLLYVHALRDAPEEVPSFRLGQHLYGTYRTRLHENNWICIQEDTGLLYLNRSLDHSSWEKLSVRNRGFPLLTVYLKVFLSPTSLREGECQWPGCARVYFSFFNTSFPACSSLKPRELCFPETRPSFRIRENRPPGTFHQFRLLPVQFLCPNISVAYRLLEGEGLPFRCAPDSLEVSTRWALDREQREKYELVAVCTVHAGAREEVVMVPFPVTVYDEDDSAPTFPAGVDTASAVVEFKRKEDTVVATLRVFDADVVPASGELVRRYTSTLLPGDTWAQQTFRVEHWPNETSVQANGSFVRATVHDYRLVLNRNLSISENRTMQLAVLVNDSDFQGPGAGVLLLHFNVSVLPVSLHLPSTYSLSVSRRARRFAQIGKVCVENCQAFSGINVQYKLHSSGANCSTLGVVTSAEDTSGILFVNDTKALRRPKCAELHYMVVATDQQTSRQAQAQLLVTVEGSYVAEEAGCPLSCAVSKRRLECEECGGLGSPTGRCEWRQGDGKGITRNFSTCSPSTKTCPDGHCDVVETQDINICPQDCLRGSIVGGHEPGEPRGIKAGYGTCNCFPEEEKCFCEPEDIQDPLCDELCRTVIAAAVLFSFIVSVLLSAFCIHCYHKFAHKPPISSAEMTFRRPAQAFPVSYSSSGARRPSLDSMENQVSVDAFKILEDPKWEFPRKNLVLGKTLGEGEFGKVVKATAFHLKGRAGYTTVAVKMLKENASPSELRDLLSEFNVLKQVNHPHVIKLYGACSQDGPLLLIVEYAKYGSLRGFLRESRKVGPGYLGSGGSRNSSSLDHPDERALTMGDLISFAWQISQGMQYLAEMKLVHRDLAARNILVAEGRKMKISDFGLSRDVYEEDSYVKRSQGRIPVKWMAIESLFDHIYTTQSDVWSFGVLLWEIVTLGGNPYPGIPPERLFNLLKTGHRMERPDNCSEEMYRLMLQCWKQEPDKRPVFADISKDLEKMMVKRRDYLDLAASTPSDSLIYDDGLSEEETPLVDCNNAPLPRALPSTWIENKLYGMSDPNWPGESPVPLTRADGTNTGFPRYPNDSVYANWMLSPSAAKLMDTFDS

| SMILES | residual activity [1] [%] | residual activity [2] [%] | residual activity [3] [%] | residual activity [4] [%] | residual activity [5] [%] | residual activity [6] [%] | residual activity [7] [%] | residual activity [8] [%] | residual activity [9] [%] | residual activity [10] [%] |
| --- | --- | --- | --- | --- | --- | --- | --- | --- | --- | --- |
| O=c1c2ccccc2[nH]c(=S)n1CCN1CCC(=C(c2ccc(F)cc2)c2ccc(F)cc2)CC1 | 109 | 86 | 104 | 108 | 72 | 78 | 98 | 99 | 82 | 102 |
| Cc1cc2ncc(-c3ccccc3)nc2cc1C | 100 | 94 | 96 | 104 | 92 | 79 | 101 | 100 | – | – |
| Cc1nc(-c2ccccc2)c(-c2ccncc2)o1 | 106 | 76 | 11 | 7 | 87 | 96 | 98 | 97 | 98 | 121 |
| O=c1cc(-c2cccc3c2Sc2ccccc2S3)oc(N2CCOCC2)c1 | 102 | 101 | 102 | 83 | 90 | 104 | 109 | 96 | 93 | 103 |
| Nc1n[nH]c2nnc(-c3c(-c4ccccc4)nn4ccccc34)cc12 | 84 | 90 | 108 | 58 | 66 | 42 | 91 | 80 | 102 | 99 |
| CC(=O)O/N=C1\C(=C2\C(=O)Nc3cc(Br)ccc32)Nc2ccccc21 | 98 | 95 | 6 | -1 | 85 | 89 | 100 | 90 | 100 | 98 |
| CCOc1cc2ncnc(Nc3cccc(Br)c3)c2cc1OCC | 91 | 70 | 30 | 1 | 101 | 57 | 103 | 100 | 51 | 16 |
| Cc1nc2cc3nc(-c4cccs4)cnc3cc2n1C | 113 | 93 | 65 | 35 | 106 | 97 | 109 | 112 | 98 | 79 |
| Ic1cccc(CSc2nnc(-c3ccncc3)o2)c1 | 68 | 58 | 93 | 74 | 81 | 78 | 93 | 75 | 112 | 94 |
| O=C1c2ccccc2-[n+]2ccc3c([nH]c4ccccc43)c21 | 89 | 86 | 89 | 75 | 77 | 70 | 89 | 88 | 104 | 107 |
| COc1cccc(-c2cc(=O)c3ccccc3o2)c1N | 97 | 96 | 114 | 83 | 93 | 97 | 106 | 97 | 78 | 122 |
| COc1ccc(CNc2nc(N(CCO)CCO)nc3c2ncn3C(C)C)cc1 | 91 | 96 | 108 | 97 | 76 | 85 | 96 | 85 | 116 | 97 |
| Cn1cc(/C=C2\C(=O)Nc3ccc(S(N)(=O)=O)cc32)c2ccccc21 | 37 | 13 | 1 | 1 | 94 | 82 | 98 | 109 | 67 | 53 |
| c1ccc2c(-c3ccncc3)c[nH]c2c1 | 37 | 6 | 103 | 101 | 96 | 65 | 88 | 92 | 91 | 97 |
| O=Nc1c(-c2c(O)[nH]c3ccccc23)[nH]c2ccccc12 | 85 | 82 | 1 | 0 | 86 | 71 | 105 | 88 | 62 | 15 |
| Oc1ccc(-c2nc(-c3ccc(F)cc3)c(-c3ccncc3)[nH]2)cc1 | 95 | 36 | 101 | 47 | 84 | 68 | 115 | 104 | 103 | 81 |
